This is an account of results in PubChem BioAssay (EPA / NIEHS).

Results filed as inconclusive are left out. Active and inactive are the calls of the source. The calls were made as follows, unless noted: active = hit-call score of the fitted dose curve at least 0.9, where 1 is the maximum; inactive = score below 0.9.

Test [1] deals with Glucocorticoid receptor (Homo sapiens) (UniProt P04150). As to the kind of experiment: ATG_GR_TRANS: Attagene TRANS-FACTORIAL HepG2 Assay for human Glucocorticoid Receptor (GR) (AID 2282978; active = hit-call score of the fitted dose curve at least 0.9, where 1 is the maximum;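 also: activators score as hits since higher reporter transcript over DMSO is fitted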). The following applies: HepG2 Attagene TRANS GR reporter, mRNA transcription. An outline of the steps:
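Exogenous NR-GAL4 fusion activity was assessed through induced GAL4-UAS reporter transcripts in transfected human HepG2 cells, quantified after 24 h by RT-PCR and fluorescent capillary electrophoresis with DMSO as baseline.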

Test [2] addresses Bile acid receptor (Homo sapiens) (UniProt Q96RI1). As to the kind of experiment: ATG_FXR_TRANS: Attagene TRANS-FACTORIAL HepG2 Assay for Farnesoid X Receptor (FXR) (AID 2282979; active = hit-call score of the fitted dose curve at least 0.9, where 1 is the maximum;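 also: hits raise reporter mRNA above DMSO so AC50 marks FXR activation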). The following applies: HepG2 Attagene TRANS FXR-GAL4 reporter transcription. The essentials: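 Transient transfection of HepG2 with multiplexed GAL4-UAS reporter units; exogenous FXR-GAL4 chimera. Dose 24 h → TriZol RNA → oligo(dT) RT → PCR, 6-FAM primer extension, HpaI cut → CE. Gain vs DMSO.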

The target of test [3] is Oxysterols receptor LXR-alpha (Homo sapiens) (UniProt Q13133). As to the kind of experiment: ATG_LXRa_TRANS: Attagene TRANS-FACTORIAL HepG2 Assay for human Liver X Receptor alpha (LXRa) (AID 2282980; active = hit-call score of the fitted dose curve at least 0.9, where 1 is the maximum). The following applies: HepG2 Attagene TRANS reporter, LXRa transactivation. An outline of the steps:
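Transfect HepG2 with GAL4-UAS multiplex reporter constructs (TRANS format, chimeric receptor-GAL4); treat 24 h; extract RNA, reverse-transcribe, PCR-amplify, FAM-label, HpaI-digest; resolve fragments by capillary electrophoresis. Upward response vs DMSO.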

For test [4], the target named is Oxysterols receptor LXR-beta (Homo sapiens) (UniProt P55055). Put plainly: ATG_LXRb_TRANS: Attagene TRANS-FACTORIAL HepG2 Assay for human Liver X Receptor beta (LXRb) (AID 2282981; active = hit-call score of the fitted dose curve at least 0.9, where 1 is the maximum). The following applies: HepG2 Attagene TRANS GAL4-LXRb reporter, mRNA. The essentials: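 After 24 h of chemical treatment, transfected HepG2 cells yield total RNA; reporter cDNA is PCR-amplified, FAM-labelled, HpaI-cut and run on capillary electrophoresis. Signal reflects chimeric LXRb-Gal4 activity on GAL4-UAS reporters.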

Test [5] concerns the target Hepatocyte nuclear factor 4-alpha (Homo sapiens) (UniProt P41235). As to the kind of experiment: ATG_HNF4a_TRANS: Attagene TRANS-FACTORIAL HepG2 Assay for human Hepatocyte Nuclear Factor 4 alpha (HNF4a) (AID 2282982; active = hit-call score of the fitted dose curve at least 0.9, where 1 is the maximum). The following applies: HepG2 HNF4a transactivation reporter, mRNA readout. An outline of the steps: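 Multiplexed reporter assay: transfected HepG2, 24 h exposure, total RNA → oligo(dT) RT → PCR → 6-FAM extension → HpaI digest → CE fluorescence. DMSO = negative control.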

Test [6] in a line: ATG_M_06_TRANS: Attagene TRANS-FACTORIAL HepG2 Assay for M06 Transcription Factor (Internal Marker) (AID 2282983; active = hit-call score of the fitted dose curve at least 0.9, where 1 is the maximum;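 also: reporter transcript level by RT-PCR then capillary electrophoresis fluorescence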). The following applies: HepG2 Attagene TRANS M06 internal marker reporter. The essentials:
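Background control endpoint: reporter mRNA from transiently transfected HepG2 after 24 h dosing, detected by RT-PCR with capillary electrophoresis fluorescence. Analysed for gain versus DMSO.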

A short description of test [7]: ATG_M_32_TRANS: Attagene TRANS-FACTORIAL HepG2 Assay for M32 Transcription Factor (Internal Marker) (AID 2282984; active = hit-call score of the fitted dose curve at least 0.9, where 1 is the maximum;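 also: transcript level of a background control reporter unit measured by RT-PCR and capillary electrophoresis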). The following applies: HepG2 Attagene TRANS M32 internal marker reporter. The essentials: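 Cell-based TRANS-format assay in HepG2: exogenous chimeric GAL4 reporter units transiently expressed, compounds applied 24 h. Reporter mRNA detected by RT-PCR plus capillary electrophoresis; this readout is an internal background marker.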

Test [8] concerns the target Nuclear receptor subfamily 4 group A member 2 (Homo sapiens) (UniProt P43354). Put plainly: ATG_NURR1_TRANS: Attagene TRANS-FACTORIAL HepG2 Assay for human Nuclear Receptor Related Protein 1 (NURR1) (AID 2282985; active = hit-call score of the fitted dose curve at least 0.9, where 1 is the maximum). The following applies: HepG2 Attagene TRANS reporter, mRNA readout. An outline of the steps: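 Measures transcriptional activation by an exogenous NR-Gal4 chimera in transfected HepG2 liver cells. After 24 h, reporter RNA is reverse-transcribed, amplified and resolved by capillary electrophoresis; DMSO defines baseline.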

The target of test [9] is Transcriptional activator Myb (Homo sapiens) (UniProt P10242). As to the kind of experiment: ATG_Myb_CIS: Attagene CIS-FACTORIAL HepG2 Assay for human Myeloblastosis (Myb) Proto-Oncogene Transcription Factor (AID 2282986). The following applies: HepG2 Attagene CIS-FACTORIAL Myb reporter transcription; actives raise or lower the signal. An outline of the steps:
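In this HepG2 transient-transfection format, cis-regulated reporter mRNA is quantified 24 h post-dosing by RT-PCR with capillary electrophoresis, fitted bidirectionally to DMSO baseline.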

Test [10] addresses Nuclear respiratory factor 1 (Homo sapiens) (UniProt Q16656). As to the kind of experiment: ATG_NRF1_CIS: Attagene CIS-FACTORIAL HepG2 Assay for human Nuclear Respiratory Factor 1 (NRF1) Orphan Gene (AID 2282987). The following applies: HepG2 NRF1 cis-element reporter, Attagene multiplex; actives raise or lower the signal. The essentials: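 Using DMSO as baseline, gain- or loss-of-signal was fitted for reporter mRNA levels in HepG2 cells transiently transfected with cis-regulated reporter units. Samples were taken 24 h after dosing and read by RT-PCR with capillary electrophoresis.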

Test [11] is described as follows: ATG_NFI_CIS: Attagene CIS-FACTORIAL HepG2 Assay for human Nuclear Factor I (NFI) (AID 2282989). The following applies: HepG2 cis-regulatory reporter, NFI response element transcription; actives raise or lower the signal. The essentials:
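Transfected HepG2 liver cells, exposed 24 h, supplied total RNA for oligo(dT) reverse transcription and reporter-specific PCR. Labelled, HpaI-cut fragments were sized by capillary electrophoresis; DMSO set the baseline for bidirectional fitting.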

The target in test [12] is Myc proto-oncogene protein (Homo sapiens) (UniProt P01106). Put plainly: ATG_Myc_CIS: Attagene CIS-FACTORIAL HepG2 Assay for human Myelocytomatosis (Myc) Proto-Oncogene Transcription Factor (AID 2282990). The following applies: HepG2, Attagene cis-reporter transcription factor activity; actives raise or lower the signal. The essentials: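 HepG2, transient MRTU transfection (cis promoters, endogenous TFs); 24 h dosing; TriZol RNA → oligo(dT) RT → PCR → 6-FAM primer extension → HpaI cut → CE. Bidirectional fit vs DMSO.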

Test [13] is described as follows: ATG_NF_kB_CIS: Attagene CIS-FACTORIAL HepG2 Assay for human Nuclear Factor Kappa B (NF-kB) (AID 2282991). The following applies: HepG2 Attagene cis-factorial NF-kB reporter mRNA; actives raise or lower the signal. An outline of the steps: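 Endpoint from a 52-component multiplexed HepG2 reporter panel: cis-regulated transcription units transiently transfected, 24 h dosing, reporter mRNA quantified by RT-PCR and capillary electrophoresis, scored as increase or decrease against DMSO.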

The nature of test [14]: ATG_NRF2_ARE_CIS: Attagene CIS-FACTORIAL HepG2 Assay for human Nuclear Factor Erythroid 2 Related Factor 2 (NFR2) response to Antioxidant Response Elements (ARE) (AID 2282992).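 As to AC50: reporter mRNA level measured by RT-PCR and capillary electrophoresis fluorescence.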 The following applies: HepG2 Attagene ARE/NRF2 reporter, transcription factor activity; actives raise or lower the signal. An outline of the steps: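 Fluorescence intensity of reporter-specific cDNA fragments, separated by capillary electrophoresis, reflects mRNA induction in transfected HepG2 cells at 24 h. Activity is fitted bidirectionally, DMSO serving as baseline.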

Test [15] can be described thus: ATG_Oct_MLP_CIS: Attagene CIS-FACTORIAL HepG2 Assay for human Octamer-Binding Transcription Factor (Oct) (AID 2282993). The following applies: HepG2 Attagene cis-factorial Oct reporter, mRNA; actives raise or lower the signal. The essentials:
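Using HepG2 cells bearing transfected cis-reporter constructs, mRNA induction was read after 24 h by fluorescent RT-PCR and capillary electrophoresis, with DMSO defining baseline for gain- or loss-of-signal fits.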

The target of test [16] is Cellular tumor antigen p53 (Homo sapiens) (UniProt P04637). Put plainly: ATG_p53_CIS: Attagene CIS-FACTORIAL HepG2 Assay for human p53 Transcription Factor (AID 2282994). The following applies: HepG2 p53 cis-element reporter, Attagene mRNA; actives raise or lower the signal. The essentials: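 Transiently transfected HepG2 (multiple cis reporter transcription units); exposure 24 h; reporter RNA via RT-PCR, 6-FAM extension, 2 h HpaI digest at 37 C, CE detection; DMSO baseline.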

The nature of test [17]: BSK_3C_TissueFactor: BioMAP Diversity Plus: 3C Assay for Tissue Factor Biomarker Activity (AID 2282997). The following applies: BioMAP 3C HUVEC, tissue factor biomarker readout; actives raise or lower the signal. An outline of the steps:
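After a 24 h chemical exposure of primary human umbilical vein endothelial cells, Tissue Factor levels were quantified by ELISA.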

A short description of test [18]: BSK_3C_uPAR: BioMAP Diversity Plus: 3C Assay for Urokinase-type plasminogen activator receptor (uPAR) Biomarker Activity (AID 2282998). The following applies: BioMAP 3C HUVEC, uPAR biomarker ELISA; actives raise or lower the signal. An outline of the steps:
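In this endothelial cell-based assay, human umbilical vein primary cells were treated with chemicals and harvested at 24 h. uPAR was quantified using ELISA, with gains or losses fitted relative to DMSO controls.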
(In general: ELISA stands for enzyme-linked immunosorbent assay.)

Test [19] in a line: BSK_3C_VCAM1: BioMAP Diversity Plus: 3C Assay for Vascular cell adhesion molecule 1 (VCAM1) Biomarker Activity (AID 2282999). The following applies: BioMAP 3C HUVEC, VCAM1 ELISA, cytokine-stimulated; actives raise or lower the signal. An outline of the steps: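 Activity fitted in both directions relative to DMSO, with ELISA measurement of the surface marker on primary HUVEC (3C) at 24 h post-treatment; parallel SRB staining (0.1% SRB, TCA-fixed, 560 nm) flagged overt cytotoxicity.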

Test [20] is described as follows: BSK_4H_Eotaxin3: BioMAP Diversity Plus: 4H Assay for Eotaxin 3 Biomarker Activity (AID 2283000).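 As to outcome: CCL26 protein level quantified by ELISA in parallel with SRB cytotoxicity check.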 The following applies: primary human endothelial cells (HUVEC); actives raise or lower the signal. An outline of the steps: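 Chemicals were added to human umbilical vein endothelium cultures, and Eotaxin-3 was quantified by ELISA at 24 h. Values were derived by bidirectional fitting with DMSO serving as negative control and activity baseline.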

Chain of Nuclear respiratory factor 1 (Homo sapiens) (Q16656 whole entry, looked up): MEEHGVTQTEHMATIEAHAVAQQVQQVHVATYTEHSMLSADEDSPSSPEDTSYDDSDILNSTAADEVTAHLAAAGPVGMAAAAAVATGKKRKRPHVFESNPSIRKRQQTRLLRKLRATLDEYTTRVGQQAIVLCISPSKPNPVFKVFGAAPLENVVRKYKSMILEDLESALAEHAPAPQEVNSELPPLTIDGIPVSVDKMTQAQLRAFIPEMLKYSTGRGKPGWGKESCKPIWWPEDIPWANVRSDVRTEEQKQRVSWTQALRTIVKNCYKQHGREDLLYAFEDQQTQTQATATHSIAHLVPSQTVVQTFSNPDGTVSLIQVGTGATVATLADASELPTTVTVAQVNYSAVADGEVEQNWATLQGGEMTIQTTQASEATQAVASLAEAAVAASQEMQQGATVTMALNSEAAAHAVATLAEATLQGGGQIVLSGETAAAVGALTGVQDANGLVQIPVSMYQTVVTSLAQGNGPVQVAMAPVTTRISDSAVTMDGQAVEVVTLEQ
Chain of Bile acid receptor (Homo sapiens) (Q96RI1 whole entry, looked up, the tested form may be a part): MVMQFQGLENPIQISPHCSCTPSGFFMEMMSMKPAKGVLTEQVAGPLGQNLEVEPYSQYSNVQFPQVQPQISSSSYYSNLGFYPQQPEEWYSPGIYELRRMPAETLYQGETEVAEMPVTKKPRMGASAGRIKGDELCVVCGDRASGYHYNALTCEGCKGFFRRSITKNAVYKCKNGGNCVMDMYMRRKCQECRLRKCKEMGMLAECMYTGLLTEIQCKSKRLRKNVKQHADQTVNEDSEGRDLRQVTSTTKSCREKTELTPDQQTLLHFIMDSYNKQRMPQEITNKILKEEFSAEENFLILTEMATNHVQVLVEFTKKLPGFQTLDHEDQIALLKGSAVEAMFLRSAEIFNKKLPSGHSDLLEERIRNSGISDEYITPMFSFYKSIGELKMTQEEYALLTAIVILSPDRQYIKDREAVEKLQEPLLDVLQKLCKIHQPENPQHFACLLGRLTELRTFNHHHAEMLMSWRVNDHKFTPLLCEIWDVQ
Chain of Oxysterols receptor LXR-alpha (Homo sapiens) (Q13133 whole entry, looked up, the tested form may be a part): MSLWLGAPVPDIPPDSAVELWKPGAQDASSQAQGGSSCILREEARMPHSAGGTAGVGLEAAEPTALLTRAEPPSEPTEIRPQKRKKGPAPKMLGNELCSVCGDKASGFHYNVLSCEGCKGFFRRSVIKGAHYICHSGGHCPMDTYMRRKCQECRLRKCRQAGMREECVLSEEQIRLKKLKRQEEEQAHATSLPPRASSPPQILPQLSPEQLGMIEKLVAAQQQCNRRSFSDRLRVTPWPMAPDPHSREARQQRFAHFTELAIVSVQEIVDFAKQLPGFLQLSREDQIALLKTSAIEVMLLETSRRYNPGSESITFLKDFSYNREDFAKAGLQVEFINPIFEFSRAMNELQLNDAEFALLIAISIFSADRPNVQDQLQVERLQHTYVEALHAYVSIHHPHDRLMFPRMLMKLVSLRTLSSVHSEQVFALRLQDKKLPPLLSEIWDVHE
Chain of Transcriptional activator Myb (Homo sapiens) (P10242 whole entry, looked up): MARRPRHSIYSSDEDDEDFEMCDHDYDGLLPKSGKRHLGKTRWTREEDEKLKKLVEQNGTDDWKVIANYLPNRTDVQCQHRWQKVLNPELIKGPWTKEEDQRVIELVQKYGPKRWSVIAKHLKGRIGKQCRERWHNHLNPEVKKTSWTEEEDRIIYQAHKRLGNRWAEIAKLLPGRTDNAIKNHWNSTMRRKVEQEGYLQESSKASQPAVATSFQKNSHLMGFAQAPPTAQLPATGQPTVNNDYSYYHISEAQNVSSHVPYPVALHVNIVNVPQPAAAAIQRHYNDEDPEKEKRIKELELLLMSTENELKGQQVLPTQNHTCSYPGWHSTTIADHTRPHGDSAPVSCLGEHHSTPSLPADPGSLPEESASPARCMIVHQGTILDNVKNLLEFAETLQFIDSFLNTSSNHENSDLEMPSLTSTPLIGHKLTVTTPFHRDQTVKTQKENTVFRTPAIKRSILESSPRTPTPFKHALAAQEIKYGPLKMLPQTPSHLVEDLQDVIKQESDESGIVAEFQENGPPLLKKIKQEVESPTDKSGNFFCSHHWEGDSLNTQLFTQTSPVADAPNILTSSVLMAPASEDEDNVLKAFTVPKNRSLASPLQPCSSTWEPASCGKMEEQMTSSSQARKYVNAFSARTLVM
Chain of Cellular tumor antigen p53 (Homo sapiens) (P04637 whole entry, looked up): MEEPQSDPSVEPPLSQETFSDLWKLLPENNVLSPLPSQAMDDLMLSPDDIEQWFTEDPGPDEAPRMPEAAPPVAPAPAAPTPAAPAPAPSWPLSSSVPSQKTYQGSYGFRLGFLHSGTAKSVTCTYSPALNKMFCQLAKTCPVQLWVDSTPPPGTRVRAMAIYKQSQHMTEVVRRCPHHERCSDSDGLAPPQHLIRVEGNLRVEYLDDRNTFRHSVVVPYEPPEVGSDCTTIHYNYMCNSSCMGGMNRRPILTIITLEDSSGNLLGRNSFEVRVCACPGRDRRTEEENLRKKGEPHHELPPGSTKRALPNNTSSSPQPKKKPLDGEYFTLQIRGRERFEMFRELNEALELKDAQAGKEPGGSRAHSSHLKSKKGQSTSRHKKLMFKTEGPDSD
Chain of Glucocorticoid receptor (Homo sapiens) (P04150 whole entry, looked up, the tested form may be a part): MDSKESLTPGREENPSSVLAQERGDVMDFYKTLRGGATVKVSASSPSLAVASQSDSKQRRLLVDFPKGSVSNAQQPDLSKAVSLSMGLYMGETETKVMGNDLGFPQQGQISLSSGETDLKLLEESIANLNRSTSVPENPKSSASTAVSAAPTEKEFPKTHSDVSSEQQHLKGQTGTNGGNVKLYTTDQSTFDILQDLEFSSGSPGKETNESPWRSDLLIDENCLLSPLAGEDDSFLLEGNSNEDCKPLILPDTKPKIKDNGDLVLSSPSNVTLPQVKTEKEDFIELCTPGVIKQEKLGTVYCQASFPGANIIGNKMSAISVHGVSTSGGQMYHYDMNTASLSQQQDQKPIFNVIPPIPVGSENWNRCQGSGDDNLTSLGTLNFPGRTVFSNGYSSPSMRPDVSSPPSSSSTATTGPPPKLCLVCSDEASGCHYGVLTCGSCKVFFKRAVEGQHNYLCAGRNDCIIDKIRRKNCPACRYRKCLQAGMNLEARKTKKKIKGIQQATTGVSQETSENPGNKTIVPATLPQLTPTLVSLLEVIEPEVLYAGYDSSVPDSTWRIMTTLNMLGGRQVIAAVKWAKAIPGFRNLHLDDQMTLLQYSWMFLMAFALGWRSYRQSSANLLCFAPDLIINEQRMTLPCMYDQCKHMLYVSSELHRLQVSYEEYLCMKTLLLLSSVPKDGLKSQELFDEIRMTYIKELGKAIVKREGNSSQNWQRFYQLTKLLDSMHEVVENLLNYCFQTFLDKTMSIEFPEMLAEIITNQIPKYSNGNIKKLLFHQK
Chain of Nuclear receptor subfamily 4 group A member 2 (Homo sapiens) (P43354 whole entry, looked up, the tested form may be a part): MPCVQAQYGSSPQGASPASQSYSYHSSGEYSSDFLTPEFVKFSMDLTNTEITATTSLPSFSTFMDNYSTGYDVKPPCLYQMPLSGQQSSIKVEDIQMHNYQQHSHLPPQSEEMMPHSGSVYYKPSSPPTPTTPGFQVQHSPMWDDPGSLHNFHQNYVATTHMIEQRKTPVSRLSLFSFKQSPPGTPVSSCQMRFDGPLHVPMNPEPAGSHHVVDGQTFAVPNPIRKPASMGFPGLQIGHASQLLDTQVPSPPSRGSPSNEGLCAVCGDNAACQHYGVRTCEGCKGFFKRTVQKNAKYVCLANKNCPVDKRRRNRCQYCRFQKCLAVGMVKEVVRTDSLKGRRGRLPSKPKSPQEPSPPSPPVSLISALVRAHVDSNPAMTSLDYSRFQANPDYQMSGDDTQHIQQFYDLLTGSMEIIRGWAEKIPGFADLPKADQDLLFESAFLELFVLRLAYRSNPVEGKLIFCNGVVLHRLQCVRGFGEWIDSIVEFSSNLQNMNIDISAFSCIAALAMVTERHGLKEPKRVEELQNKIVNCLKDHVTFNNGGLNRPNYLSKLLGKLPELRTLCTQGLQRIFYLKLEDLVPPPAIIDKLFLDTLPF
Chain of Hepatocyte nuclear factor 4-alpha (Homo sapiens) (P41235 whole entry, looked up): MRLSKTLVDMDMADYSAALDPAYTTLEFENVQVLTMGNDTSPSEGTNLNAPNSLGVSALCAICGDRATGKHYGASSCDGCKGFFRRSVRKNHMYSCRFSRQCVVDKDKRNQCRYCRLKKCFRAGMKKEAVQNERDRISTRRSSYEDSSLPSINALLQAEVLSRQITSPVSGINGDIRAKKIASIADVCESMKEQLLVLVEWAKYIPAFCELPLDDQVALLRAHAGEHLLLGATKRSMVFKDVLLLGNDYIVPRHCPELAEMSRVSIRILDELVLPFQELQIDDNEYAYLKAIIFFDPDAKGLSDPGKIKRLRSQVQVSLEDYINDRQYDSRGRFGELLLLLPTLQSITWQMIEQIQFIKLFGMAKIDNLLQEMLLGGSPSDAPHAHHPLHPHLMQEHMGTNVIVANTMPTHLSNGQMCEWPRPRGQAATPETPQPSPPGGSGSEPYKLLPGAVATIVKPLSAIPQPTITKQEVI
Chain of Oxysterols receptor LXR-beta (Homo sapiens) (P55055 whole entry, looked up, the tested form may be a part): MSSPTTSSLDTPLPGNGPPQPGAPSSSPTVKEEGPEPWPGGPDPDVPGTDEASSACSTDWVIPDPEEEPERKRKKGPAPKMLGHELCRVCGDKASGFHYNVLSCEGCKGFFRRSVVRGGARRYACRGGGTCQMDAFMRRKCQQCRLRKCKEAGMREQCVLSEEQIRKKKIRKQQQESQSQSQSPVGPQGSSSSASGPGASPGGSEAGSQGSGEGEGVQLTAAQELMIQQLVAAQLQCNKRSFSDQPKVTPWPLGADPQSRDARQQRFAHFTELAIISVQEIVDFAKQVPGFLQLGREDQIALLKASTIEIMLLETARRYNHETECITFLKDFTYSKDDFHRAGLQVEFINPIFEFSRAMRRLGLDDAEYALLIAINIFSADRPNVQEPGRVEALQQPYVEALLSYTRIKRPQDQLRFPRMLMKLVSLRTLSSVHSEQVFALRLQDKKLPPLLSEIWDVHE

On to `Nc1ccc([N+](=O)[O-])cc1`, for which the compound was classed as inactive in test [1], in test [2], in test [3], in [4], in [5] and in test [6]. In addition, the result in [7], in [8], in test [9], in [10], in [11] and in test [12] was inactive. The compound was called inactive in [13], in test [14], in test [15], in test [16], in test [17] and in test [18]. The result in [19] and in test [20] was inactive.

Turning to `CCCCCCCCOC(=O)c1ccc(C(=O)OCCCCCCCC)c(C(=O)OCCCCCCCC)c1`, the outcome in [1], in test [3], in test [5], in [8], in test [9] and in [11] was inactive. Further, the outcome in [12], in test [13], in test [14], in test [15], in test [16] and in test [17] was inactive. The result in test [18], in test [19] and in [20] was inactive.

Turning to `Nc1ccc(N=Nc2ccccc2)cc1`, the result in [1], in [4], in test [5], in test [7], in [8] and in [9] was inactive. Moreover, the compound was classed as inactive in [10], in [11], in [16], in [17], in test [18] and in test [19]. In [20], the outcome was inactive. For the same compound, the concentration at half-maximal activity (AC50) in test [14] was 3.6 µM (active); in test [15] it was 36.2 µM (active).

With `CO[C@@H]1[C@H](OC(=O)NC(=O)CCl)CC[C@]2(CO2)[C@H]1[C@@]1(C)O[C@@H]1CC=C(C)C`, the call in test [1], in test [3], in [4], in [5], in test [6] and in test [7] was inactive. In addition, the compound was called inactive in test [9], in test [11], in test [13], in test [16] and in [18]. Besides, the AC50 in test [14] is 4.98 µM (active); in [15], 40.5 µM (active); in test [17], 3.62 µM (active); in test [19], 6.87 µM (active); in test [20], 4.41 µM (active).

Regarding `COP(=S)(OC)SCN1C(=O)c2ccccc2C1=O`, the outcome in test [1], in test [2], in test [8], in test [9], in test [11] and in test [13] was inactive. Further, the compound was called inactive in test [14], in test [15], in test [16], in test [18], in test [19] and in test [20]. Further, in [17], the AC50 was 7.76 µM (active).

Regarding `CCC(C)c1ccc(O)cc1` (configuration not stated), the compound was called inactive in [1], in [2], in test [4], in test [6], in test [7] and in [8]. For the same compound, the compound was classed as inactive in [9], in test [10], in test [11], in [16], in test [17] and in test [18]. For the same compound, the outcome in test [19] and in test [20] was inactive. The AC50 in test [13] was 100 µM (active); in test [14], 67.3 µM (active); in test [15], 67.9 µM (active).

Turning to `C=CCc1ccc2c(c1)OCO2`, the result in test [1], in test [3], in [5], in test [6], in test [7] and in test [8] was inactive. In addition, the call in [9], in test [11], in [13], in test [14], in test [15] and in test [16] was inactive. Also, the result in test [17], in [18], in test [19] and in test [20] was inactive.

By AC50 is commonly meant the concentration giving half of the maximal activity seen.
